Assay [1] can be described thus: qHTS assay to identify aromatase inhibitors - cell viability counter screen (AID 743084;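 also: cells stimulated with testosterone during compound exposure; nearly all actives have a fitted effect of over 55% in size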). (In general: Quantitative high-throughput screening tests each substance at several concentrations.)
Assay [2] addresses Aryl hydrocarbon receptor (Homo sapiens) (UniProt P35869). Description: qHTS assay to identify small molecule that activate the aryl hydrocarbon receptor (AhR) signaling pathway (AID 743085).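 Also: HG2L7.5c1 human HepG2 liver cells with stably integrated DRE-driven firefly reporter; series mostly up to about 70 µM; nearly all actives have a fitted effect of over 15% in size.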 A digest of the protocol: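 HepG2 cells (HG2L7.5c1) stably carrying a firefly luciferase reporter driven by 20 dioxin responsive elements were exposed to compound for 24 h at 37C after a 5 h settling period; luminescence rise (ONE-Glo) indicated activation.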

Assay [3] is described as follows: qHTS assay to identify small molecule that activate the aryl hydrocarbon receptor (AhR) signaling pathway - cell viability counter screen (AID 743086).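 Also: HepG2 liver cells carrying the AhR DRE luciferase reporter; series mostly up to about 70 µM; nearly all actives have a fitted effect of over 45% in size.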 In short, it runs like this: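 HepG2-AhR-luc (HG2L7.5c1) cells, 4000/well, treated 24 h at 37 C with compound; viability measured as CellTiter-Fluor fluorescence after 30 min in the same wells as the luciferase read.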

Assay [4] deals with Peroxisome proliferator-activated receptor gamma (Homo sapiens) (UniProt P37231). The assay is described as follows: qHTS assay to identify small molecule agonists of the peroxisome proliferator-activated receptor gamma (PPARg) signaling pathway (AID 743094; active = well fitted activation curve with a large enough effect in the signal ratio in the repeat runs, not every such curve was filed as active; the % refers to the signal ratio). A digest of the protocol:
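HEK293H PPARg-bla cells, 5 h settle at 37C/5% CO2; compound (DMSO) 17 h, 37C; B/G FRET substrate 1 h RT; fluorescence intensity read-out. qHTS format.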

A short description of assay [5]: qHTS assay to identify small molecule antagonists of the peroxisome proliferator-activated receptor gamma (PPARg) signaling pathway - cell viability counter screen (AID 743194). Also: nearly all actives have a fitted effect of over 55% in size. A digest of the protocol:
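Cytotoxicity counter screen in PPARg-bla HEK293H cells, same wells as reporter assay. Compounds plus 50 nM rosiglitazone (final) for 17 h at 37 C, then viability read by CellTiter-Glo luminescence.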

Assay [6] can be described thus: qHTS assay for small molecule agonists of the antioxidant response element (ARE) signaling pathway - cell viability counter screen (AID 743203; calls by dose curve; also: nearly all actives have a fitted effect of over 55% in size). In short, it runs like this:
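Luminescence read-out (CellTiter-Glo, 30 min at room temperature) measured cell viability in the same wells as the ARE beta-lactamase reporter. HepG2 ARE-bla cells were treated with compounds for 16 hrs at 37C/5% CO2.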

A short description of assay [7]: qHTS assay for small molecule activators of the heat shock response signaling pathway - cell viability counter screen (AID 743209). Also: nearly all actives have a fitted effect of over 50% in size. A digest of the protocol:
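HSE-bla HeLa; 1500 cells/well; overnight 37 C, 5% CO2; compound 5 h 37 C; LiveBLAzer B/G substrate 2.5 h RT; CellTiter-Glo 30 min RT; luminescence.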

Assay [8] can be described thus: qHTS assay for small molecule agonists of the antioxidant response element (ARE) signaling pathway (AID 743202; active = well fitted activation curve with a large enough effect in the signal ratio in the repeat runs, not every such curve was filed as active; the % refers to the signal ratio; also: potency is read from the fitted curve at half-maximal effect). In short, it runs like this:
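HepG2 ARE-bla cells; 16 h treatment at 37 C; FRET-based beta-lactamase fluorescence read after 2 h substrate incubation at room temperature.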

Assay [9] in a line: qHTS assay for small molecule activators of the heat shock response signaling pathway (AID 743210; active = well fitted activation curve with a large enough effect in the signal ratio in the repeat runs, with a control signal flat, not every such curve was filed as active; the % refers to the signal ratio;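 also: HeLa cells with beta-lactamase reporter driven by heat shock elements; series mostly up to about 63 µM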). A digest of the protocol: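 Following overnight attachment, HSE-bla HeLa cells received test compounds for 5 h at 37 C; beta-lactamase activity was then detected via FRET substrate fluorescence.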
For assay [10], the target named is Peroxisome proliferator-activated receptor gamma (Homo sapiens) (UniProt P37231). The assay is described as follows: qHTS assay to identify small molecule antagonists of the peroxisome proliferator-activated receptor gamma (PPARg) signaling pathway (AID 743191; calls by dose curve; also: nearly all actives have a fitted effect of over 30% in size; also: potency is read from the fitted curve at half-maximal effect). A digest of the protocol:
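GeneBLAzer PPARg UAS-bla HEK293H cells, 5 h post-plating, exposed to compounds 17 h at 37C. LiveBLAzer B/G FRET substrate added for 1 h at room temperature; beta-lactamase reporter read by fluorescence intensity.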

Data on twelve molecules can be found in PubChem BioAssay (Tox21).

Results filed as inconclusive are left out. The source made the active and inactive calls. Unless noted, calls follow the shape of the dose curve; as a rule, active = well fitted curve in the direction sought with a large enough effect in the repeat runs; inconclusive = weak or mixed curves; inactive = no such curve, though single readings can be large; an effect the other way counts as inactive or inconclusive.

Peroxisome proliferator-activated receptor gamma (Homo sapiens), sequence (P37231 whole entry, looked up): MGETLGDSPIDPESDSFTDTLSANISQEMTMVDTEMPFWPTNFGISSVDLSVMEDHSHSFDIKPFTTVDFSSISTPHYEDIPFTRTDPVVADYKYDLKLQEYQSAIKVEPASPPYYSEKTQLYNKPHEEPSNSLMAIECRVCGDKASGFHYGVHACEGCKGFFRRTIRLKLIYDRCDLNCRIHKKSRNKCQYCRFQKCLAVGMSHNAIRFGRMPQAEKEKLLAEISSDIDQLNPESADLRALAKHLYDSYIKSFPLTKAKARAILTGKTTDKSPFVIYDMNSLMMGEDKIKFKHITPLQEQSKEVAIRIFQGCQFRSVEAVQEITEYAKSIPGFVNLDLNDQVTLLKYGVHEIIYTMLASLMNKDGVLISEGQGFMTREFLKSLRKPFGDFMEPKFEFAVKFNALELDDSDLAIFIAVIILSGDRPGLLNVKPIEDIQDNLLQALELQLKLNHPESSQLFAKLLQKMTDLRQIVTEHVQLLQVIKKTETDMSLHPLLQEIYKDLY
Aryl hydrocarbon receptor (Homo sapiens), sequence (P35869 whole entry, looked up): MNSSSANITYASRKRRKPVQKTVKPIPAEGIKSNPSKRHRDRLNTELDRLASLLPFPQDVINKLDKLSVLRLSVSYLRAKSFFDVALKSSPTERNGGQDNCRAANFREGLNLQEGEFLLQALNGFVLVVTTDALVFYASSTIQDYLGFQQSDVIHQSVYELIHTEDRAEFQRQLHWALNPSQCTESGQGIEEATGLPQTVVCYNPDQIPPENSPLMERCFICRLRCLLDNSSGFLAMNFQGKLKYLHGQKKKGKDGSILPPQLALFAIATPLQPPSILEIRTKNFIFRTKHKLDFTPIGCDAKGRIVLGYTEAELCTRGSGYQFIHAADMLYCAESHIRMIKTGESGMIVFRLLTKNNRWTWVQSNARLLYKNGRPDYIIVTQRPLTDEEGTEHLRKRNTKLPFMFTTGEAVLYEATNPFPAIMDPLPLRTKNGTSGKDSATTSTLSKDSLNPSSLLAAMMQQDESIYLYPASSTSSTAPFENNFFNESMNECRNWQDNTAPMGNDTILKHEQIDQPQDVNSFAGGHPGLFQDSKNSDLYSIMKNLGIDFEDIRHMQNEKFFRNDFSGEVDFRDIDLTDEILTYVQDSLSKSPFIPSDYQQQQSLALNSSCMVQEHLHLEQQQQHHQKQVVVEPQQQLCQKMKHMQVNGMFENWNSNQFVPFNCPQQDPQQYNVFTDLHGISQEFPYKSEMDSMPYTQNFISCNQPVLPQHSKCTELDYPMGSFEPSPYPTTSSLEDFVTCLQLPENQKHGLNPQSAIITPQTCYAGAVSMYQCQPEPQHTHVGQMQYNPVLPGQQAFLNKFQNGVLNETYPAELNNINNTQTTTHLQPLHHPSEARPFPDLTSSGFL

Turning to `O=S(=O)(O)SSS(=O)(=O)O`, the Potency result in [1], in assay [2] and in [3] was “inactive” each time. The call in [4], in [5], in assay [6] and in assay [7] was inactive.
Consider `Nc1ccc(S(=O)(=O)Nc2ccccn2)cc1`, for which the Potency entry in assay [1], in assay [2], in [3] and in assay [8] was “inactive” in each case. For the same molecule, the molecule was classed as inactive in [4], in assay [5], in [6], in [7] and in [9].
As for `Cc1nc2ccccc2c(=O)o1`, the Potency result in assay [1], in assay [2], in [3], in [10] and in assay [8] was “inactive” in each case. Besides, the molecule was classed as inactive in assay [5], in [6], in assay [7] and in assay [9].
With `CCc1nccnc1C`, the Potency result in assay [1], in assay [2], in assay [3], in [10] and in [8] was “inactive” in each case. Also, the call in [5], in assay [6], in assay [7] and in assay [9] was inactive.
Take `C=C(C)[C@@H]1CC[C@@H](C)C[C@@H]1O`: the Potency result in assay [1], in [2], in assay [3] and in assay [8] was “inactive” in each case. In addition, the molecule was called inactive in [4], in assay [5], in assay [6], in assay [7] and in assay [9].
Regarding `C=CCOCC(O)CCl` (stereo not drawn), the Potency result in assay [1], in [2], in assay [3] and in assay [10] was “inactive” in each case. For the same molecule, the result in assay [5], in assay [6], in assay [7] and in [9] was inactive.
On to `Oc1ccccc1Cc1ccccc1O`, for which the Potency result in [1], in assay [2] and in assay [3] was “inactive” in each case. The Potency in assay [10] is 30.9 µM (active); in assay [8], 38.6 µM (active). Also, the outcome in [6] and in assay [7] was inactive.
Take `Nc1ccnc(=O)[nH]1`: the Potency result in assay [1], in assay [2], in [3], in assay [10] and in assay [8] was “inactive” in each case. Besides, the molecule was called inactive in [5], in [6] and in assay [9].
For the molecule `Nc1ccc(S(=O)(=O)NC(=O)c2ccccc2)cc1`, the Potency result in assay [1], in [2] and in assay [10] was “inactive” throughout. Moreover, the outcome in assay [4], in assay [5], in [6], in assay [7] and in assay [9] was inactive.
Regarding `CCN(Cc1cccc(S(=O)(=O)O)c1)c1ccccc1`, the Potency result in assay [1], in [2], in assay [3] and in assay [8] was “inactive” each time. The call in assay [5], in assay [6] and in assay [9] was inactive.
Turning to `CC(C)C(=O)c1ccccc1`, the Potency entry in assay [1], in [2], in assay [10] and in assay [8] was “inactive” throughout. The call in assay [4], in [5], in [6], in [7] and in assay [9] was inactive.
`O=c1[nH]c(=O)c2ccccc2o1`: the Potency result in [1], in [2], in assay [10] and in assay [8] was “inactive” in each case. Also, the outcome in assay [4], in assay [5], in [6] and in assay [9] was inactive.
